This is an account of results in PubChem BioAssay (Tox21).

A short description of test [1]: qHTS assay for small molecule agonists of the p53 signaling pathway - cell viability (AID 651633; calls by dose curve;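 further: p53RE-bla HCT reporter cells with a stable beta-lactamase p53 reporter; series mostly up to about 83 µM; nearly all actives have a fitted effect of over 30% in size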). A digest of the protocol:
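p53RE-bla cells were treated with compound for 16 hours at 37 C. Cytotoxicity was then measured as CellTiter-Glo luminescence after 30 min at room temperature.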
For orientation: Quantitative high-throughput screening tests each substance at several concentrations.

Test [2] is described as follows: qHTS assay for small molecules that induce genotoxicity in human embryonic kidney cells expressing luciferase-tagged ATAD5 - cell viability (AID 651634; calls by dose curve; further: nearly all actives have a fitted effect of over 25% in size). A digest of the protocol: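 HEK293T ATAD5-luc cells, 2,000/well; compound 15.5 hr, 37C/5% CO2; CellTiter-Fluor 30 min, 37C; fluorescence read.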
Test [3] in a line: qHTS assay for small molecule disruptors of the mitochondrial membrane potential - cell viability (AID 720634; calls by dose curve;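 further: human HepG2 liver cancer cells; series mostly up to about 83 µM; nearly all actives have a fitted effect of over 20% in size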). A digest of the protocol:
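Luminescence from CellTiter-Glo (ATP content) gave viability in HepG2 cells, read in the same wells as the MMP dye assay after 1 hr compound exposure at 37 C.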

Test [4] is described as follows: qHTS assay for small molecule disruptors of the mitochondrial membrane potential (AID 720635). Further: potency means the concentration at half of the fitted maximal effect. A digest of the protocol:
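HepG2 cells exposed to compound 1 hr at 37C, then Mito-MPS dye 30 min. Ratio read of aggregate (540/590 nm) versus monomer (490/535 nm) fluorescence.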

Test [5] can be described thus: qHTS assay to test for compound auto fluorescence at 590 nm (red) in HepG2 cells (AID 720674). Put shortly:
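Fluorescence at 590 nm emission following 540 nm excitation was recorded from HepG2 wells one hour after compound transfer, with DMSO-only wells as vehicle and Rose Bengal sodium equivalency as the scale.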

The nature of test [6]: qHTS assay to test for compound auto fluorescence at 535 nm (green) in HepG2 cells (AID 720675).
Test [7] can be described thus: qHTS assay to test for compound auto fluorescence at 460 nm (blue) in HEK293 cells (AID 720678). Put shortly: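 HEK293 cells (2,000 per well, medium with 10% dialyzed FBS) attached for 4-5 hr at 37C, then received compound and stood overnight at 37C, 5% CO2. Blue fluorescence was read at Ex/Em 405/460 nm and expressed relative to triamterene.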
Test [8] can be described thus: qHTS assay to test for compound auto fluorescence at 590 nm (red) in HEK293 cells (AID 720679). Put shortly: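 HEK293 cells (2,000/well, medium with 10% dialyzed FBS) attached for 4-5 hr at 37C, received 23 nL compound and were incubated overnight at 37C, 5% CO2. Red fluorescence was then read at 540/590nm Ex/Em, referenced to Rose Bengal sodium.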
Test [9] in a line: qHTS assay for small molecules that induce genotoxicity in human embryonic kidney cells expressing luciferase-tagged ATAD5 (AID 651632). Further: nearly all actives have a fitted effect of over 15% in size. A digest of the protocol:
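Luminescence read-out: after 16 hr compound exposure at 37C, ATAD5-luciferase HEK293T cells received Amplite, 30 min RT, then CCD imaging. A rise in signal marks genotoxic stress.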

Values without a mark were called inactive. Results filed as inconclusive are left out. Calls of active or inactive are those of the source. Unless noted, the call rests on the fitted dose curve; in most records, active means well fitted curve in the direction sought with a large enough effect in the repeat runs; inconclusive means weak or mixed curves; inactive means no such curve, though single readings can be large; an effect the other way counts as inactive or inconclusive.
On the % scale 0 is the no-effect control and ±100 the full control effect.

Regarding `CC(CO)c1ccccc1` (stereo unspecified), the result in test [1], in [3], in test [5], in test [6], in [7] and in test [8] was inactive. Further, the Potency entry in test [2] and in test [4] was “inactive” in each case.

Turning to `CC1=C(C(=O)O)N2C(=O)[C@@H](NC(=O)[C@H](N)c3ccc(O)cc3)[C@H]2SC1`, the Potency entry in test [9], in test [2] and in test [4] was “inactive” throughout. For the same compound, the compound was classed as inactive in test [3]. For the same compound, the fluorescence, relative to Rose Bengal in test [5] is 0.188% [at 18.6 µM]. In [6], the fluorescence, % of fluorescein control was -0.0034% [at 18.6 µM]. Besides, the fluorescence, % of triamterene in [7] was 0.187% [at 18.6 µM]. In addition, the fluorescence, % of fluorescent control in test [8] was -0.165% [at 18.6 µM].

For the compound `Nc1ncnc(Nc2ccccc2)n1`, the Potency entry in test [9], in test [2] and in [4] was “inactive” each time. The compound was classed as inactive in test [3], in test [5], in test [6], in [7] and in test [8].

Consider `C[Si](C)(C)C`, for which the outcome in [1], in test [3], in test [5], in [6], in test [7] and in test [8] was inactive. Moreover, the Potency entry in test [2] and in [4] was “inactive” throughout.

For `CC(=O)Nc1cccc(C)c1`, the call in test [1], in test [3], in [5], in test [6], in [7] and in test [8] was inactive. The Potency entry in test [2] and in [4] was “inactive” throughout.

For `CC(=O)Nc1ccc(S(=O)(=O)Cl)cc1`, the compound was called inactive in [1], in test [3], in test [6], in test [7] and in test [8]. Also, the Potency entry in [2] was “inactive”.

Consider `CCCOC(OCCC)OCCC`, for which the Potency result in test [9] and in [2] was “inactive” throughout. Besides, the call in test [3], in test [5], in test [6], in test [7] and in [8] was inactive.

In the case of `C=C(C)C(=O)OCc1ccccc1`, the Potency entry in test [2] and in test [4] was “inactive” throughout. Moreover, the compound was called inactive in test [3], in test [5], in [6], in [7] and in [8].

With `CCCCCCCCCCl`, the Potency entry in [9], in [2] and in [4] was “inactive” in each case. The compound was called inactive in [3], in test [5], in [6], in [7] and in test [8].

In the case of `O=C(O)c1ccc(Cl)cc1Cl`, the Potency result in test [9], in [2] and in test [4] was “inactive” in each case. In addition, the result in [3], in test [6], in test [7] and in test [8] was inactive.

For `CC(=O)c1ccc2c(c1)Cc1ccccc1-2`, the Potency result in test [9] and in test [2] was “inactive” each time. The result in [3], in [5], in test [6], in test [7] and in test [8] was inactive.

As to `Nc1cccc(O)c1`, in [9], the Potency result was “inactive”. Also, the compound was classed as inactive in [1], in test [6], in test [7] and in test [8].

Regarding `COc1cc2c(cc1OC)[C@@H]1CC(=O)[C@@H](CC(C)C)CN1CC2`, the Potency entry in test [9] and in test [2] was “inactive” each time. In addition, the result in [3], in test [5], in test [6], in [7] and in test [8] was inactive.

Regarding `O=S(=O)(O)c1ccc2cc(O)c(S(=O)(=O)O)cc2c1`, the compound was called inactive in [1], in [3], in test [5], in [6] and in test [8]. The Potency result in [2] is “inactive”.

Regarding `O=C(CCN1CCN(CCO)CC1)N1c2ccccc2Sc2ccc(C(F)(F)F)cc21`, the Potency entry in test [9] and in test [2] was “inactive” each time. Also, the call in [3], in [5], in [6], in [7] and in [8] was inactive.

Consider `CCOC(=O)CC(=O)c1ccccc1`, for which the compound was called inactive in [1], in test [3], in [6], in test [7] and in test [8]. For the same compound, the Potency result in test [2] was “inactive”.

For `CC(C)c1ccc2cc(C(C)C)ccc2c1`, the Potency entry in [9] and in test [2] was “inactive” in each case. Besides, the call in [3], in test [6], in test [7] and in [8] was inactive.

For `COP(=O)(OC)OC(c1ccc(Cl)cc1)P(=O)(OC)OC` (stereo unspecified), the Potency entry in test [9], in test [2] and in [4] was “inactive” in each case. The compound was called inactive in test [3], in test [6], in test [7] and in test [8].

With `CC(C)C(=O)OCCc1ccccc1`, the Potency result in test [9] and in test [2] was “inactive” each time. For the same compound, the result in [3], in [5], in test [6], in test [7] and in test [8] was inactive.

As to `CC(C)OC(=O)CCCCC(=O)OC(C)C`, the Potency result in test [9] and in [2] was “inactive” throughout. Besides, the compound was classed as inactive in [3], in [5], in test [6], in test [7] and in [8]. Further, in test [4], the Potency is 54.6 µM (active).

For the compound `O=C(Nc1ccc(Cl)c(Cl)c1)C1CC1`, the Potency entry in test [9] and in [2] was “inactive” throughout. Also, in test [4], the Potency was 11.9 µM (active). In addition, the compound was called inactive in test [5], in test [6], in test [7] and in test [8].

As to `COC(=O)CCCCCCCC(=O)OC`, the Potency result in test [9] and in test [2] was “inactive” each time. The call in [3], in test [5], in test [6], in test [7] and in test [8] was inactive.

`CN(C)CCOCCO`: the Potency entry in test [9], in [2] and in test [4] was “inactive” throughout. For the same compound, the call in test [3], in test [5], in [6], in test [7] and in [8] was inactive.

On to `O=C(OCC(COC(=O)c1cccnc1)(COC(=O)c1cccnc1)COC(=O)c1cccnc1)c1cccnc1`, for which the Potency result in [9], in [2] and in [4] was “inactive” throughout. Besides, the call in test [3], in test [5], in test [6], in test [7] and in [8] was inactive.
